Screening results as filed in PubChem.
Compounds with a hit are over-represented: about 7.1% of the library has one in this group of screens.
M1 antagonist = antagonists of rat M1 muscarinic receptor | B-score at 10 µM | P08482 | hit rate 3.4% among 64,000 | AID 628 | CHO-M1 cells, Fluo-4 calcium, ACh EC80 antagonist mode; stronger effect = lower value;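 active means calcium fluorescence response, raw or row-and-column corrected B-score, differing from the plate sample mean either way at a set confidence level, mostly lower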
Target sequence (P08482 whole entry, looked up): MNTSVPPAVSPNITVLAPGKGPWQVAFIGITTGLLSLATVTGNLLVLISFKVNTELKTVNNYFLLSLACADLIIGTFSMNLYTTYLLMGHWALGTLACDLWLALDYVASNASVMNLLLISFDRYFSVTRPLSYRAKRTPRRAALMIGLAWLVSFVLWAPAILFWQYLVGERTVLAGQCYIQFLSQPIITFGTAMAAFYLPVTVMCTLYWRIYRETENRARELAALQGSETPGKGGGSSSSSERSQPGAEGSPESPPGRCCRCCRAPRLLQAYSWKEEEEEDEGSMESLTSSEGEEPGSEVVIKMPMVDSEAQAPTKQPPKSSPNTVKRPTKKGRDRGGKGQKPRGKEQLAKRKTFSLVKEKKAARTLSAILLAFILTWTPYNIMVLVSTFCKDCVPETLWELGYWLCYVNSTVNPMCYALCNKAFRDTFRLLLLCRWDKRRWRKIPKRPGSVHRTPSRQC
M1 ag = agonists of M1 muscarinic receptor; B-score at 10 µM; hit rate 3% among 64,000; CHO-M1 cells, Fluo-4 calcium fluorescence, agonist mode; stronger effect = higher value;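 active means fluorescence rise, raw or as B-score row- and column-corrected plate score, outside the 99.7% band of its plate's samples, either direction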
Pyk2 oligo antag = antagonists of human Pyk2 oligomerization. Q14289. Q293 cells, Pyk2 FERM NanoBiT luminescence; stronger effect = lower value. z-score (the deposit names both 25 µM and 10 µM). hit rate 0.83% among 99,000;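 active means Z-score of -3 or lower, scaled per plate to the spread of control and sample wells; inactive means z-score above -3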;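 further: negative z-score means lost luminescence so less FERM oligomerization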
Cav3 T inh = blocks human Cav3.2 T-type calcium channel | O95180 | Cav3.2-expressing cells, Fluo-4 calcium fluorescence FDSS; stronger effect = lower value | B-score at 10 µM | hit rate 4% among 100,000 | AID 449739;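 active means single-dose well whose peak fluorescence ratio is a statistical outlier from its plate by either plate-standardised score or position-corrected B-score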
M1 agonist conf = confirmation of rat M1 muscarinic receptor agonists; CHO-M1 cells, Fluo-4 calcium fluorescence, agonist mode; actives lie on both sides; shares compounds with M1 ag; hit rate 19% among 1,700; fluorescence change (max-min) at 10 µM;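 active means fluorescence change differs from the solvent-only DMSO control mean at a set confidence level in both duplicate runs; inconclusive means differs from solvent-only control mean in just one of two runs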;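 further: an EC20 dose of acetylcholine follows compound addition during the same imaging run; raw fluorescence intensity difference in instrument units with no normalization to controls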
M4 agonist ctr = activates rat M4 receptor in counter-screen for M1 agonists; shares compounds with M1 ag; CHO M4/Gqi5 cells, Fluo-4 calcium fluorescence, agonist mode; actives lie on both sides; fluorescence change (max-min) at 10 µM; hit rate 9% among 1,700; AID 1741;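 active means fluorescence change differing from the plate's solvent-only control wells at 99.7% confidence in both duplicates, whether higher or lower; inconclusive means differs from solvent controls in only one of two duplicates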
* hit, by the source's call; ? = inconclusive; · = no result shown.

SMILES	M1 antagonist	M1 ag	Pyk2 oligo antag	Cav3 T inh	M1 agonist conf	M4 agonist ctr
Cc1cccn2c(=O)c3cc(C#N)c(=NC(=O)c4ccncc4)n(CCCOC(C)C)c3nc12	0.0034	83*	3.1	-0.77	587*	511*
Cc1ccc(Nc2nc(N)nc(CN3CCN(C(=O)c4ccco4)CC3)n2)cc1Cl	0.069	2	0.94	2.1	·	·
CC1(C)Cc2c(C#N)c(N3CCOCC3)nc(-c3ccccc3)c2CO1	-1.7	4	-0.97	-1.5	·	·
COc1ccc(NC(=O)C2CCN(c3cc(C)nc(-c4ccccc4)n3)CC2)cc1	-1.5	0.76	-0.64	-5.9*	·	·
CCOc1ccc2oc(-c3ccccc3)c(C(=O)N3CCN(CCO)CC3)c2c1	-0.62	4.2*	-0.07	0.27	-9.5	?
CC(C)CCNC(=O)C(c1ccco1)N(Cc1cccs1)C(=O)Cn1nnc2ccccc21 (centres undefined)	0.24	-0.47	-3.1*	-4.7*	·	·
CC(C)N1CCc2c(sc(NC(=O)c3ccc(S(=O)(=O)N4CCOCC4)cc3)c2C(N)=O)C1	-0.21	8.9*	·	0.24	13	3.8
N#Cc1nc(COc2ccccc2F)oc1NCCc1ccccc1	-1.6	-0.08	-1.4	·	·	·
O=C(c1cccc(Br)c1)c1cn(-c2ccccc2)nc1C(=O)c1ccccc1	·	·	-2.6	·	·	·
COc1ccc(C2N3CC4(C)CN2CC(C)(C3)C4)cc1OC (centres undefined)	0.47	-3.1*	0.15	·	-14	-65*
COC(C[C@@H]1O[C@@H]1[C@H](O)COCc1ccccc1)OC	·	·	·	0.37	·	·
O=C(c1cc2nc(-c3ccccc3)cc(-c3ccccc3)n2n1)N1CCN(C(=O)c2ccco2)CC1	-0.82	3.5*	-1.2	-0.17	-20	-21
CCn1c(=O)cc(SCC(=O)N2CCN(c3ccccc3OC)CC2)c2ccccc21	0.31	4.5*	-0.4	-0.76	?	-30
CCn1c(/C=C/N(C(C)=O)c2ccccc2)[n+](CC)c2ccc(Cl)cc21	·	·	1.7	·	·	·
CCOC(=O)c1c(NC(=O)OC)sc2c1CCC2	0.021	-0.067	0.19	-0.6	·	·
COc1ccccc1Oc1ccc(S(=O)(=O)NCc2ccccn2)cc1	-0.21	12*	0.85	0.44	?	?
COc1ccc(-c2noc(CSc3nnc(Cc4ccccc4)n3-c3ccc(Cl)cc3)n2)cc1	·	·	-0.34	-4.4	·	·
O=C(NCc1ccccc1)N(Cc1nc2ccccc2c(=O)[nH]1)C1CCCC1	-0.3	4.2*	0.54	0.62	-12	-17
CCn1cc(C(=O)NCc2ccccn2)c(=O)c2cc(S(=O)(=O)N3CCCCC3)ccc21	1.2	11*	·	·	73*	17
Cc1cc(C)nc(/N=c2/ssnc2Cl)c1	0.03	6.3*	0.15	0.67	-7.9	?
CC12CN3CC(C)(CN(C1)C3c1ccc(Br)cc1O)C2 (centres undefined)	-1.3	1	0.53	-0.0095	·	·
C=CCn1c(SCC(=O)NCc2ccccc2)nnc1-c1ccccc1O	0.28	-0.73	0.08	0.3	·	·
CC(=O)c1c(C)[nH]c(C(=O)OCCCCN2C(=O)c3ccccc3C2=O)c1C	-2.4*	6.4*	-2.5	-2.3	0.55	-88*
CCN1C(=O)c2cccc3c(S(=O)(=O)Nc4ccc(OC)cc4OC)ccc1c23	-1.3	5.3*	·	·	-17	-18
CCCCN1CCc2c([nH]c3ccc(C)cc23)C1=O	-0.076	3.5*	0.4	-1.4	-12	?
SMILES	M1 antagonist	M1 ag	Pyk2 oligo antag	Cav3 T inh	M1 agonist conf	M4 agonist ctr
Cc1cccc2cc3c(N)c(C(=O)N4CCOCC4)sc3nc12	-0.37	7*	0.19	-1.3	?	31
O=C(O)c1ccccc1S(=O)(=O)c1ccccc1CO	-0.0056	8*	1.8	-0.0062	-12	-45
CCCCCCC1C(C#N)=C(N)OC2=C1C(=O)CC(C)(C)C2 (centres undefined)	0.6	3.9	·	-0.24	·	·
COc1ccc(-c2nnc3sc(-c4ccco4)nn23)cc1OC	-0.29	4.3*	-0.66	0.85	-17	-44
O=C(O)[C@@H](c1ccccc1)N1Cc2ccccc2C1=O	-0.25	3*	·	0.14	?	-31
COC(=O)c1c(NC(=O)c2ccoc2C)sc2c1CCC2	0.23	2.2*	0.69	-0.57	0.42	-44
CC(C)CC(COCc1cccc(Cl)c1)N1CCN(C(=O)c2ccc(C(F)(F)F)cc2)CCC1=O (centres undefined)	·	·	·	-0.65	·	·
O=C(O)c1ccccc1NCN1C(=O)C2CC=C(Cl)CC2C1=O (centres undefined)	-0.34	-2.2*	-0.03	0.57	-26*	?
C=C1CCN([C@H](C(=O)NCc2ccco2)C(C)C)S(=O)(=O)c2ccccc21	·	·	·	0.47	·	·
COCCn1c(=N)c(C(=O)NCc2ccco2)cc2c(=O)n3ccccc3nc21	-1.7	3.6*	0.53	-1.5	66*	32
COCCCn1c(=NC(=O)c2ccncc2)c(C#N)cc2c(=O)n3cccc(C)c3nc21	-1	129*	-0.3	-2.5	469*	363*
CC1(C)Cc2ccccc2-c2nnc(SCc3ccccc3)n21	·	·	-1.8	·	·	·
Cc1ccnc(NS(=O)(=O)c2ccc(N)cc2)n1	·	·	·	-1.3	·	·
O=C1C2CC=C(Cl)CC2C(=O)N1CC1Cc2ccccc2CO1 (centres undefined)	0.43	2.2*	·	0.34	28	-18
N#Cc1cc([N+](=O)[O-])cnc1NCC(O)CO (centres undefined)	·	·	0.5	-1.6	·	·
O=C(NCCc1ccc(Cl)cc1)c1cnc2n(c1=O)CCS2	-0.098	-2.9*	·	0.16	?	-75
CC1(C)S[C@@H]2C(C(=O)OCc3ccccc3)NC(=O)N2C1C(=O)OCc1ccccc1 (some centres undefined)	·	·	·	-0.14	·	·
COC(=O)c1cc(-c2ccccc2)sc1NC(=O)CN1C(=O)c2ccccc2C1=O	·	·	-2.1	-1.6	·	·
N#Cc1nc(COc2ccccc2Cl)oc1N1CCCCCC1	1	0.2	·	0.58	·	·
Cc1ccc(CNc2ccc3c(c2)OCO3)cc1	0.03	2.1	-1.2	-0.45	·	·
CC(C)Cn1c(SCC(=O)NCc2ccc(Cl)cc2)nnc1-c1cccc(S(=O)(=O)N2CCOCC2)c1	·	·	1.4	-2.8	·	·
C1CNCCNCCNCCN1	0.5	0.86	·	·	·	·
CC(NC(=O)c1cccc(Cn2cc([N+](=O)[O-])cn2)c1)c1ccc(C(C)(C)C)cc1 (centres undefined)	·	·	-0.43	-4.3*	·	·
Cc1ccccc1C(=O)NC(C)C(c1cccs1)N1CCOCC1 (centres undefined)	·	·	·	1.3	·	·
Cc1ccc(C2CC(C(F)(F)F)n3nc(C(=O)NCC4CCCO4)cc3N2)cc1 (centres undefined)	-1	0.44	·	-0.013	·	·
CN(C)CCCN(C(=O)c1cccs1)c1nc(-c2ccccc2)cs1	-8.7*	14*	0.48	0.27	27	-24
